Source: PubChem (The Scripps Research Institute Molecular Screening Center)
PLCg1 inh – blocks human PLC-gamma1 enzyme activity; inhibition, % at 12.2 µM; actives 0.84% (n = 370,000); purified PLC-gamma1, fluorogenic substrate, fluorescence; P19174; AID 720700; in the data active = inhibition above about 9.5%
ADAM10 inh – ADAM10 inhibition, QFRET primary screen; O14672; recombinant ADAM10, EDANS/DABCYL FRET peptide cleavage, 3 h; inhibition, % at 7 µM; actives 0.62% (n = 370,000);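 active = inhibition above a per-campaign cutoff equal to the mean of compounds falling between control-based bounds plus 3 SD, cut at about 20% in these data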;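 also: 0% = DMSO wells while the 100% control is not disclosed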
PLCb3 inh – PLC-beta3 (human) inhibition, primary screen. Purified PLC-beta3, fluorogenic substrate, fluorescence. actives 0.18% (n = 370,000). Q01970. AID 720704. inhibition, % at 12.2 µM; in the data active = inhibition above about 11%;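 also: 0% = median of compound wells on plate and 100% = full blocker control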
ADAM17 inh – inhibits human ADAM17; P78536; recombinant ADAM17, EDANS/DABCYL FRET peptide cleavage; inhibition, % at 6.95 µM; actives 0.83% (n = 370,000);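 active = inhibition above the mean of compounds lying between control limits plus 3 SD, set per campaign, cut at about 8.5% in these data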;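 also: 0% = DMSO-only wells as the low control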
proKLK7 act – proKLK7 (human) activation, primary screen. P49862. purified proKLK7, EDANS-DABCYL substrate fluorescence; 100% is mature enzyme control, 0% vehicle. activation, % at 7 µM. actives 0.9% (n = 370,000). AID 652039;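 active = activation above the mean of all tested compounds plus 3 SD, computed per campaign excluding outliers beyond control limits, cut at about 13% in these data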
KLK7 act conf – confirmation of human kallikrein-7 zymogen activators; purified proKLK7, EDANS-DABCYL substrate fluorescence; scaled: vehicle 0, mature enzyme 100; activation, % at 7 µM; actives 68% (n = 3,200); shares compounds with proKLK7 act;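 active = activation, as change over the incubation, above the mean of all tested compounds plus 3 SD, cut at about 13% in these data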
EDANS interfere – optically interferes with EDANS-DABCYL signal, flagging KLK7 hits; activation, % at 7 µM; actives 80% (n = 3,200); shares compounds with proKLK7 act; EDANS-DABCYL substrate fluorescence interference, no enzyme, 4 h; solvent 0%, active enzyme control 100%;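 active = activation above the all-compound mean plus 3 SD, ignoring values outside control-based bounds, cut at about 4.8% in these data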;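 also: value is the 4 h activation minus the activation read at time zero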
EDANS interf – optically interferes with EDANS-DABCYL fluorescence, kallikrein-7 activator counter-screen; shares compounds with proKLK7 act; EDANS-DABCYL peptide fluorescence interference, no enzyme; EC50, µM; actives 20% (n = 250); AID 720493;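 active = compounds that raise the fluorescence signal in this interference counterscreen, with EC50 at or below 10 µM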;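 also: intact quenched peptide substrate alone read at 355 nm excitation and 520 nm emission; signal is fluorescence gain from T0 to T4 after four hours at room temperature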
The depositor's hits bear a star; i = inactive; · = not tested or not shown. Hits are enriched below; roughly 2.9% of the tested compounds scored in any of these assays.

SMILES	PLCg1 inh	ADAM10 inh	PLCb3 inh	ADAM17 inh	proKLK7 act	KLK7 act conf	EDANS interfere	others
Cc1ccc(O)c(C(=O)c2cnn(C(=O)Cc3csc(C)n3)c2)c1	-9.0	4.2	-12.7	-0.6	19.8*	53.6*	52.7*
Cc1sc(-c2ccncc2)nc1OC(=O)c1ccccc1	-231.9	-19.8	-255.9	3.2	19.1*	33.8*	28.9*
Clc1ccc2ncc(-c3nnnn3-c3ccccc3)c(-c3ccccc3)c2c1	2.5	3.0	0.9	-2.6	0.9	·	·
CCOP(=O)(c1ccccc1)C1(C#N)CCCC1 (stereo not given)	1.1	4.9	0.8	-1.6	-0.5	·	·
O=C(CSc1nnc(-c2ccccc2F)n1C1CCCCC1)N1CCCC1	6.1	-5.1	5.6	-0.9	-0.6	·	·
C[C@@H]1C(c2ccccc2)=NN(c2ccccc2)[C@H]1C(=O)N1CCOC1=O	-136.7	-160.2	-182.3	-48.2	243.3*	222.9*	217.4*
COc1cc([N+](=O)[O-])ccc1NC(=O)CN1CCc2cc(OC)c(OC)cc2C1	-194.3	-138.9	-263.0	-52.4	24.9*	1.7	1.6
COc1ccc(-c2cn3cccnc3n2)cc1Br	i	i	i	i	31.8*	78.8*	75.3*
Cc1cc(C)c(C#N)c(SCC(=O)CC(=O)OC(C)C)n1	-54.5	-135.0	-66.3	-32.3	45.0*	71.9*	68.9*
COc1cccc(-c2nc3ccccc3s2)c1O	-478.4	-10.8	i	-5.2	25.4*	-3.2	-3.6
CNc1cnc(-c2cccc(C(=O)N3CCOCC3)c2)cn1	-143.5	i	-191.2	-354.1	14.2*	14.9*	20.1*
COc1ccc(-c2cc(C(F)F)n3ncc(C(=O)N4CCc5ccccc54)c3n2)cc1	-8.8	-8.2	-5.8	-1.4	0.2	·	·
CCCCC(NC(=O)COc1cc2c(c3oc(=O)cc(C)c13)CCC(C)(C)O2)C(=O)O (stereo not given)	-297.4	i	-469.1	-385.6	9.5	·	·
O=C(COC(=O)CC(c1ccccc1)c1ccccc1)NCc1ccccc1	0.3	2.4	0.3	1.4	-0.3	·	·
Cc1ccc([C@@H]2CC(=O)[C@@H]3CN(S(=O)(=O)c4ccc(C)cc4)[C@H](c4ccccc4F)C[C@@H]3N2S(=O)(=O)c2ccc(C)cc2)cc1	1.2	-0.2	2.2	-0.6	-0.1	·	·
NC(=O)Cn1cc(/C=N/NC(=O)c2ccc(Cn3cc(Cl)cn3)o2)c(-c2ccccc2)n1	-5.2	-42.2	-12.1	-16.0	19.7*	2.1	0.8
Cc1ccc(C)c(S(=O)(=O)NCc2ccc(C(=O)N3CCN(c4ccccc4)CC3)cc2)c1	0.1	3.9	-8.3	-4.1	0.2	·	·
CN(C)CCCNS(=O)(=O)c1ccc(N2CCC(c3ccc(Cl)cc3)=N2)cc1	i	i	i	i	24.0*	65.6*	61.6*
COc1ccc2nc(C(F)(F)C(F)(F)F)c(C#N)c(N)c2c1	-5.1	-51.9	-3.4	-16.5	50.1*	-9.4	-12.8
COc1cc(NC(=O)c2cccs2)c(OC)cc1NC(=O)Nc1ccc(F)cc1	-4.3	11.8	-7.6	-6.4	99.0*	71.1*	116.7*
Cc1ccc(-c2cn3cccnc3n2)cc1NC(=O)c1cccs1	i	i	i	i	33.0*	35.2*	39.0*
CC(C)Oc1cc(NC(=O)CS(=O)CC(=O)N(C)C)c(Cl)cc1Cl (stereo not given)	4.6	-3.9	2.9	-0.5	0.2	·	·
COc1c2c(nc3occc13)C(CC=C(C)C)(OC)C(=O)C=C2 (stereo not given)	-2.0	7.2	-10.6	-2.2	0.4	·	·
CN(C)/C=N/c1nc2nccc(-c3cccs3)n2n1	i	i	i	i	84.8*	67.1*	78.8*
COC(=O)c1nc2n(n1)C(c1cccc(Cl)c1)C1=C(CCCC1=O)N2 (stereo not given)	-2.7	-17.6	0.8	-0.7	20.3*	13.9*	18.6*
SMILES	PLCg1 inh	ADAM10 inh	PLCb3 inh	ADAM17 inh	proKLK7 act	KLK7 act conf	EDANS interfere	others
CC(C)Cc1ccc(C(C)C(=O)O)cc1 (stereo not given)	-3.1	-4.6	-1.8	-5.6	0.6	·	·
CCOC(=O)c1cc2c(=O)n3ccccc3nc2n(CC(C)C)c1=NC(=O)c1ccco1	-283.9	i	-339.4	-433.0	29.7*	24.1*	25.6*
CCn1nc([N+](=O)[O-])c(C(C#N)c2nc3ccccc3n2C)c(Cl)c1=O (stereo not given)	-6.4	-9.6	-7.1	0.6	-0.1	·	·
CCOC(=O)c1c[nH]n(-c2ccccc2)c1=O	1.8	4.6	-6.6	-0.9	-0.2	·	·
COC(=O)c1cc(NC(=O)CC(=O)c2cccc(N)c2)cc(C(=O)OC)c1	-20.5	-26.8	-21.8	-6.5	15.3*	-1.3	-0.1
CCN(C[C@H]1N[C@@](C)(C(=O)OC)[C@H]2C(=O)N(Cc3ccccc3)C(=O)[C@@H]12)S(=O)(=O)c1ccc(F)cc1	0.8	-4.9	2.8	3.6	0.6	·	·
O=C(C[C@H]1C[C@H](C(=O)N2CCOCC2)[C@@]2(CCC3CCCC3)c3[nH]c4cc(-c5ccco5)ccc4c3CCN2C1=O)NCCCn1ccnc1	-309.4	-326.0	-450.9	-115.6	-5.7	·	·
CCOC(=O)C1=CCN(S(=O)(=O)c2ccc([N+](=O)[O-])cc2)C1c1ccc(C)cc1 (stereo not given)	-0.4	5.9	2.6	-1.3	0.5	·	·
N=c1c2c(n(Cc3ccc([N+](=O)[O-])cc3)c3c1CCC3)CCCC2	2.6	-0.8	-3.5	-3.4	0.0	·	·
CCOC(=O)c1csc(NC(=O)C2CCCN(S(=O)(=O)c3cccs3)C2)n1 (stereo not given)	-0.2	-3.6	-1.3	-3.3	-0.2	·	·
CC12CCC(=O)N1C(C(=O)Nc1nccs1)CS2 (stereo not given)	1.0	-5.7	-8.3	-0.8	-0.4	·	·
Cc1ccc(N=C2NC(=O)c3cc([N+](=O)[O-])ccc32)cc1	2.9	-3.6	1.4	0.8	1.0	·	·
CCOC(=O)N1CCN(C(=O)COc2ccc3c(c2)C(=O)CC(C)(C)O3)CC1	i	i	i	i	31.1*	26.4*	10.5*	EDANS interf=>69.5
CCc1ccc(-c2cn3nc(C)c(C)nc3n2)cc1	i	i	i	i	49.5*	72.8*	72.0*
C=CCNc1sc(C(=O)c2cccs2)c(N)c1C#N	-9.6	5.9	-9.8	0.7	86.8*	5.8	-5.8
CCOc1ccc2nc(NCCNC(=O)CC)c(C#N)cc2c1	i	i	i	-172.3	28.8*	40.1*	44.2*
